Here are results for 36 compounds from PubChem BioAssay.

The source made the active and inactive calls.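 The calls were made as follows, unless noted: active = z-score of at least 1.8 in each of two replicates, scored against plate mean and spread of sample wells; inactive = the rest.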

The nature of assay [1]: survival rescue of mitochondrial mutant cells in low glucose, primary screen, MELAS cybrids, Rieske KO mouse fibroblasts, CellTiter-Glo (AID 1508586;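 active = mean z-score across replicates of 1.96 or higher in either the MELAS or the Rieske mutant cell line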;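 also: test concentration not given here; z relative to plate mean and SD of compound and empty wells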).
Assay [2] can be described thus: viability rescue of complex I mutant cybrids, primary screen, cell-based, galactose medium, ATP luminescence (AID 1645843).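 Also: positive z means more ATP and so rescue of galactose-driven cybrid death.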 Particulars: complex I mutant cybrid cells, 72 h, stronger effect = higher value.
[3] abbreviates: MELAS cybrid survival, CellTiter-Glo 48 h, stronger effect = higher value.
[4] abbreviates: Rieske KO mouse fibroblast survival, CellTiter-Glo 72 h.

On to `COC(=O)CCN1CC(OCc2ccncc2)CN(C(=O)Cc2c(F)cccc2Cl)CC1=O` (stereo not drawn), for which the z-score in assay [1] (setting [3]) was -0.399 (inactive); in assay [1] (setting [4]), 0.103; in assay [2], 1.43 (inactive).
Turning to `Cc1[nH]cnc1CNc1cc(C(=O)Nc2cccc(N(C)C)c2)cc(S(=O)(=O)N2CCCC2)c1`, the figures for the z-score in assay [1] (setting [3]), in assay [1] (setting [4]) and in assay [2] were -0.329 (inactive), -0.954 and 0.055 (inactive), respectively.
For `COCCCN1C(=O)N(Cc2ccccc2)C(=O)C12CCN(Cc1ccc(-c3ccco3)cc1)CC2`, the results for the z-score in assay [1] (setting [3]), in assay [1] (setting [4]) and in assay [2] were 0.678 (inactive), 0.032 and -1.64 (inactive), respectively.
As for `CN(C)c1ncc(CN2CCc3c(cc(Cc4ccccc4)c(=O)n3Cc3ccc(F)cc3)C2)s1`, the z-score is -0.5 (inactive) in assay [1] (setting [3]), 0.0943 in assay [1] (setting [4]) and -0.525 (inactive) in assay [2].
In the case of `CC(C)CCN1C(=O)N(CCN(C)C)C(=O)C12CCN(Cc1cn(C)c3ccccc13)CC2`, the z-score is -0.333 (inactive) in assay [1] (setting [3]), -0.689 in assay [1] (setting [4]) and 0.81 (inactive) in assay [2].
For `Cc1c(CN2CC(=O)N(Cc3ccccc3)CC(O)C2)c(=O)n(-c2ccccc2)n1C` (stereo not drawn), the z-score is 0.325 (inactive) in assay [1] (setting [3]), -0.72 in assay [1] (setting [4]) and 0.83 (inactive) in assay [2].
As to `Cc1nnc(CN(C)C(=O)c2cc(-c3ccc(C)s3)cc(S(=O)(=O)N3CCOCC3)c2)o1`, the z-score in assay [1] (setting [3]) was -0.234 (inactive); in assay [1] (setting [4]), -0.11; in assay [2], 0.29 (inactive).
Taken in the same sequence, the figures for `C=CCn1nc(C(=O)N2CCOCC2)c2c1CCC(NCc1ccc(Cl)s1)C2` (stereo not drawn) were -0.625 (inactive), -0.989 and 0.86 (inactive).
As to `Cn1nc(C(=O)N2CCCCCC2)c2c1CCC(NCc1ccc(C(F)(F)F)cc1)C2` (stereo not drawn), the z-score in assay [1] (setting [3]) is -0.174 (inactive); in assay [1] (setting [4]) it was -0.22; in assay [2], 1.12 (inactive).
In the same order, the values of `CN(C)CCCNC(=O)[C@@H]1C[C@H](CN2CCOCC2)CN(CCc2ccccc2)C1` are -0.339 (inactive), -0.139 and -0.365 (inactive).
In the same order, the values of `CCc1cc(C(=O)N2CC(=O)N(Cc3ccc(OC)cc3)CC(OCc3ccncc3)C2)n(C)n1` (stereo not drawn) are -0.128 (inactive), -0.65 and 0.77 (inactive).
Taken in the same sequence, the figures for `CCc1cc(C(=O)N2CCc3c(c(C(=O)N4CCN(c5ccccc5)CC4)nn3CC)C2)n(C)n1` were -0.699 (inactive), -0.0183 and 0.405 (inactive).
As to `Cc1ccc(CNC(=O)c2nn(C)c3c2CC(NC2CCN(Cc4ccccc4)CC2)CC3)o1` (stereo not drawn), the z-score is 0.347 (inactive) in assay [1] (setting [3]), 0.979 in assay [1] (setting [4]) and -1.23 (inactive) in assay [2].
As for `COc1ccc(CN2C[C@@H](CN3CCOCC3)C[C@@H](C(=O)NCC3CCCO3)C2)cc1OC` (stereo partly drawn), the values for the z-score in assay [1] (setting [3]), in assay [1] (setting [4]) and in assay [2] were 0.0226 (inactive), 0.461 and 1.14 (inactive), respectively.
As to `COC(=O)CCN1CC(OCc2ccncc2)CN(C(=O)c2csc(SC)n2)CC1=O` (stereo not drawn), the z-score in assay [1] (setting [3]) was -0.62 (inactive); in assay [1] (setting [4]), -0.661; in assay [2] it was 0.42 (inactive).
On to `COc1cc(CN2CC(=O)N(CC3CCOCC3)CC(OCc3ccccn3)C2)cc2c1OCO2` (stereo not drawn), for which the z-score in assay [1] (setting [3]) was -0.369; in assay [1] (setting [4]), 4.95; in assay [2], -1.33 (inactive).
Regarding `COCCCNC(=O)c1nn(C)c2c1CN(C(=O)Cc1c(C)[nH]c3c(F)cccc13)CC2`, the values for the z-score in assay [1] (setting [3]), in assay [1] (setting [4]) and in assay [2] were -0.326 (inactive), -0.829 and 0.99 (inactive), respectively.
With `Cc1nc(CN(C)C2CCc3c(c(C(=O)N(C)C)nn3CC3CCCCC3)C2)cs1` (stereo not drawn), the figures for the z-score in assay [1] (setting [3]), in assay [1] (setting [4]) and in assay [2] were -0.264 (inactive), -0.141 and 0.725 (inactive), respectively.
For `O=C1[C@@H]2C[C@@H](O)CN2C(=O)[C@H]2CN(Cc3ccc(CN4CCCCC4)s3)CCN12`, the z-score in assay [1] (setting [3]) was -0.179 (inactive); in assay [1] (setting [4]), -0.745; in assay [2] it was 0.32 (inactive).
As for `CCOC(=O)c1nn(CC)c2c1CN(C(=O)Cn1nc(-c3ccccc3)c3ccccc3c1=O)CC2`, the z-score in assay [1] (setting [3]) is -0.0607 (inactive); in assay [1] (setting [4]) it was 0.472; in assay [2] it was 0.925 (inactive).
As to `COc1cccc(C(=O)N2CCN3C(=O)[C@@H]4C[C@@H](O)CN4C(=O)[C@H]3C2)c1`, the z-score is -0.0988 (inactive) in assay [1] (setting [3]), 0.379 in assay [1] (setting [4]) and 0.555 (inactive) in assay [2].
Regarding `CCOC(=O)c1nn(CCC(F)(F)F)c2c1CN(C(=O)c1ccco1)CC2`, the figures for the z-score in assay [1] (setting [3]), in assay [1] (setting [4]) and in assay [2] were -0.696 (inactive), -0.531 and -0.32 (inactive), respectively.
On to `C[C@H]1NC(=O)[C@H]2CN(C(=O)Oc3ccc(Cl)cc3)CCN2C1=O`, for which the results for the z-score in assay [1] (setting [3]), in assay [1] (setting [4]) and in assay [2] were -0.514 (inactive), 0.985 and 0.585 (inactive), respectively.
Taken in the same sequence, the figures for `COC(=O)c1c(NC(=O)C2CC2)c2cc(NC3CCOCC3)cnc2n1Cc1ccccc1` were -0.892 (inactive), 0.482 and -0.845 (inactive).
Consider `Cc1onc(-c2ccccc2)c1C(=O)N1CC(=O)N(Cc2ccccc2)CC(OCC2CC2)C1` (stereo not drawn), for which the z-score is 0.442 (inactive) in assay [1] (setting [3]), -0.273 in assay [1] (setting [4]) and -1.6 (inactive) in assay [2].
In the same order, the values of `O=C(C1COc2ccccc2C1)N1CC(=O)N(C2CCCCC2)CC(OCc2ccccn2)C1` (stereo not drawn) are 0.04 (inactive), -1.17 and 2.08 (inactive).
Take `CCCCc1ncc(CN2CCc3c(cc(-c4ccncc4)c(=O)n3C/C=C/c3ccccc3)C2)[nH]1`: the z-score was -0.405 (inactive) in assay [1] (setting [3]), -0.0119 in assay [1] (setting [4]) and -0.41 (inactive) in assay [2].
In the same order, the values of `CC[C@@H]1NC(=O)[C@H]2CN(C(=O)Oc3cccc4ccccc34)CCN2C1=O` are 0.408 (inactive), 0.404 and -1.61 (inactive).
As to `CC(C)CNc1cc(C(=O)NC2Cc3ccccc3C2)cc(S(=O)(=O)NC(C)C)c1`, the z-score in assay [1] (setting [3]) was 0.0668 (inactive); in assay [1] (setting [4]), -0.0556; in assay [2], -1.6 (inactive).
Taken in the same sequence, the figures for `COCCn1c(C(=O)OC)c(NC(=O)c2ccco2)c2cc(NC3CCc4ccccc4C3)cnc21` (stereo not drawn) were 9.06 (active), -2 and -1.68 (inactive).
Turning to `Cc1cc(-c2cc3c(n(Cc4cccnc4)c2=O)CCN(C(=O)c2n[nH]c4c2CCC4)C3)ccc1F`, the z-score is -0.505 in assay [1] (setting [3]), 4.42 in assay [1] (setting [4]) and -1.53 (inactive) in assay [2].
Taken in the same sequence, the figures for `CC(C)CNC(=O)[C@@H]1C[C@H](CN2CCOCC2)CN(Cc2nccn2C)C1` were 0.0237 (inactive), 0.267 and 0.2 (inactive).
In the same order, the values of `O=C([C@@H]1C[C@H](CN2CCOCC2)CN(Cc2ccccc2)C1)N1CCCC1` are 0.0951 (inactive), -0.211 and -0.6 (inactive).
As for `CN1CCN(S(=O)(=O)c2cc(C(=O)NCCc3ccccn3)cc(-c3ccccc3)c2)CC1`, the z-score in assay [1] (setting [3]) is -0.308 (inactive); in assay [1] (setting [4]) it was -0.279; in assay [2] it was -0.695 (inactive).
As for `C=CCn1nc(C(=O)N2CCSCC2)c2c1CCC(NCCCSC)C2` (stereo not drawn), the z-score is -0.0452 (inactive) in assay [1] (setting [3]), -0.019 in assay [1] (setting [4]) and 0.93 (inactive) in assay [2].
With `COc1ccccc1C(=O)N1CCN2C(=O)[C@H](CCCCN)NC(=O)[C@H]2C1`, the z-score in assay [1] (setting [3]) is 0.643 (inactive); in assay [1] (setting [4]) it was -0.574; in assay [2], -0.735 (inactive).
